Measured values published in PubChem BioAssay (NCI).
About 83,000 compounds went through this panel and 20% of them were active in at least one assay; those are over-represented in the sample as a whole.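 Percent growth is the endpoint: 0 to 100 indicates growth inhibition (40 means 60% inhibition), 0 means no net growth, and negative values indicate cell death.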 A number with no mark means an inactive call. The source made the active and inactive calls. Rule for the calls: active = growth percent below 10; inactive = the rest.

Columns and labels:
Assay in all cases: NCI-60 one-dose screen, 48 h (100 = growth as untreated, 0 = no growth, -100 = all killed)
Conditions in all cases: 10 µM unless noted
[1] = system: NCI-H226 lung
[2] = system: NCI-H322M lung
[3] = system: HOP-62 NSCLC
[4] = system: NCI-H460 lung
[5] = system: HOP-92 NSCLC
[6] = system: NCI-H522 lung
[7] = system: A549/ATCC NSCLC
[8] = system: 786-0 renal
[9] = system: COLO 205 colon

SMILES	growth [1]	growth [2]	growth [3]	growth [4]	growth [5]	growth [6]	growth [7]	growth [8]	growth [9]
Cn1cc(-c2csc(-c3ccccc3)n2)c2cccnc21	-11.7% [100 µM] (active)	-23.6% [100 µM] (active)	-74.3% [100 µM] (active)	-56.2% [100 µM] (active)	-53% [100 µM] (active)	-24.3% [100 µM] (active)	-12.8% [100 µM] (active)	-77.4% [100 µM] (active)	-67.2% [100 µM] (active)
COc1cc(/C=N/Nc2ncc(-c3cc4cc5c(cc4o3)OCO5)s2)cc(OC)c1OC	76.9%	103%		56.7%	85.3%	40%	37.6%	84.5%	46.4%
NS(=O)(=O)c1ccc(-n2nc(C(=O)N/N=C\c3ccc(F)cc3)cc2-c2ccc(Cl)cc2)cc1	82.7%	89.6%	74.1%	99.4%	56%	78.4%	95.1%	105%	116%
COc1cccc(C(=O)NCCNc2cc(-c3cn(-c4ccccc4)nc3-c3cccc(OC)c3)ccn2)c1	77.3%	92.6%	61%	57.4%	46.2%	35.8%	43.6%	50.5%	59%
COC(=O)[C@H](CSC)N(C)C(=O)[C@@H]1CSSC[C@@H](NC(=O)c2nc3ccccc3cc2O)C(=O)NCC(=O)N1C	87.5%	100%	82.2%	59.1%	132%	45.9%	59.4%	111%	16%
COc1cc(-c2nc(N3CCN(C)CC3)c3ccccc3n2)cc(OC)c1OC	66.2%	84.4%	47.3%	84.5%	44.3%	8.58% (active)	72.5%	47.5%	81.5%
Clc1ccc(-c2c3ccc(=[N+]4CCCCC4)cc-3oc3cc(N4CCCCC4)ccc23)cc1	-87.6% (active)	-88.4% (active)	-89% (active)		-70.1% (active)	-87.7% (active)	-67.4% (active)	-96.5% (active)	-71.1% (active)
COC(=O)c1ccc(CSc2nnc(-c3c(C)nc4ccc(C)cn34)o2)cc1	95.2%	98.2%		109%	92%	83.5%	103%	91.8%	117%
CC1(C)CC(=O)CC2(C1)N=C(N)Nc1nc3ccccc3n12 (stereo unspecified)	95.6%	117%	119%		87.3%	69.6%		107%	102%
CC(=O)N1N=C(c2ccc(Nc3nc(Nc4ccc(F)cc4)nc(Nc4ccc(F)cc4)n3)cc2)CC1c1cccc([N+](=O)[O-])c1 (stereo unspecified)	101%	85.6%	82%	102%	71.2%	77%		86.4%	84.9%
O=C1C=C[C@]2(C[C@@H](c3cccc(C(F)(F)F)c3)O[C@@H](c3cccc(C(F)(F)F)c3)O2)O1	-72.7% (active)	74.3%	4.06% (active)	1.85% (active)	-5.73% (active)	-78.8% (active)	27.3%	-88.8% (active)	12.1%
CN(C)c1ccc(/C=C/C(=O)c2cccc(Nc3nc(Nc4ccccc4)nc(Nc4ccccc4)n3)c2)cc1	94%	93.5%		98.4%	46.9%	87.3%	85.6%	88.2%	81.5%
CCOC(=O)c1ccc(N2NC(=O)/C(=C/c3ccc([N+](=O)[O-])o3)C2=O)cc1	120%	99.8%	109%		105%	60.7%	-1.33% (active)	116%	129%
Cc1cccc(Cc2cnc(NC(=O)c3ccc4nnsc4c3)s2)c1	102%	97.4%	79.8%	114%	74.7%	77%	96.2%	96%	94.8%
CS(=O)(=O)c1ccc(Nc2nc(N[C@H]3CCCC[C@H]3N)nc3cc[nH]c(=O)c23)cc1	-4.65% (active)	24.1%	21.1%	12.4%	-8.34% (active)	-37% (active)	33.6%	22.5%	-3.93% (active)
N/C(=N/N=C/c1ccccc1)N/N=C\c1ccccc1	81%	85.2%	76.5%		57.1%	56.8%	59%	56.2%	67.7%
CC/C=C\C/C=C\C[C@H](O)C/C=C1/C(=O)C=C[C@@H]1C/C=C\CCCC(=O)O	59.6%	53.4%	62.8%	31.8%	87.3%		57.3%	-38.7% (active)	27%
CC(C)(C)C(CCc1ccc(Cl)cc1)N1CCN(C2CCCCC2)CC1 (stereo unspecified)	78.5%	82.8%	47.5%	25.2%	45.3%	41%	24.9%	42.4%	33.7%
COC(=O)[C@]12CC[C@@H](C)[C@H](C)[C@@H]1C1=CC[C@@H]3[C@@]4(C)C(C=O)=C[C@@](C)(COC(C)=O)[C@@H]4[C@H](O)C[C@@]3(C)[C@]1(C)CC2	-25.2% (active)	28.3%	8.74% (active)	-64.6% (active)	-6.92% (active)	-35% (active)	1.47% (active)	-36.2% (active)	-40.4% (active)
